Bioassay records (PubChem BioAssay)
Beta apoptosis = beta cell apoptosis inhibition. INS-1E cytokine-induced death, ATP luminescence, 48 h; percent of positive-control rescue, neutral wells zero. protection from apoptosis, % (concentration not given with the values). 300,000 tested, 0.8% active;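 active = Every replicate reaches about 75%, or at least half do and their mean reaches it too, limit read from the data; inconclusive = At least half of replicates reach the limit but their mean does not; inactive = Under half of replicates reach the limit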;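 note: higher means more ATP so stronger rescue from cytokine killing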
CSC inhib = cancer stem cell inhibition; 300,000 tested, 1.1% active; inhibition, % at 7.5 µM; cancer stem cell-like cells viability, luminescence; in the data active = inhibition above about 75%; inconclusive = no clear call, values can overlap the other calls; tested in HMLE shEcad cells
MPTP inh = inhibitors of mitochondrial permeability transition pore; inhibition, % at 10 µM; 360,000 tested, 1.4% active; isolated mouse mitochondria, Ca2+ swelling absorbance, 30 min; AID 602449;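 active = inhibition of 50% or more, scaled per plate between neutral and stimulator controls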
Calb FLC = C. albicans growth modulation with fluconazole. C. albicans CaCi-2 (fluconazole-resistant clinical isolate) + fluconazole, Alamar Blue growth, 48 h. AID 1979. 300,000 tested, 0.57% active. growth inhibition, % (test concentration not listed);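 active = growth inhibition above about 58% in most replicates, limit read from the data, passing the limit was not always enough; inconclusive = exactly half the replicates above a set limit; inactive = most replicates below a set limit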;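 note: all wells also contain fluconazole at 8 µg/ml as a sub-toxic cotreatment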
Mdm2-MdmX inh = human Mdm2/MdmX binding inhibition. AID 485346. O15151+Q00987. 330,000 tested, 3% active. SaOS-2 split-luciferase Mdm2/MdmX complementation, luminescence. inhibition, % at 8 µM;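 active = inhibition of at least 50% at 8 µM in the primary screen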
Mdm2 MdmX conf = human Mdm2/MdmX binding inhibition, confirmed | AID 489028 | shares compounds with Mdm2-MdmX inh | inhibition, % at 8 µM | 10,000 tested, 55% active | luminescent assay; in the data active = inhibition above about 40%
FLuc counter = counter-screen for Mdm2/MdmX inhibitors: full-length luciferase; shares compounds with Mdm2-MdmX inh; SaOS-2 full-length luciferase counterscreen, luminescence; inhibition, % at 8 µM; AID 504607; 6,200 tested, 77% active;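 active = mean inhibition at 8 µM reaching about 37%, which flags the compound as non-specific, limit read from the data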;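 note: p53-null SaOS-2 cells with luciferase driven by a doxycycline-inducible promoter; compound on cells about two nights before reading with doxycycline added after day one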
A number is an active result; i = inactive; ? = inconclusive; nt = no result shown. Sampled rows, rich in hits. Any-hit rate of the full collection: about 4.8%.

SMILES | Beta apoptosis | CSC inhib | MPTP inh | Calb FLC | Mdm2-MdmX inh | Mdm2 MdmX conf | others
CCCCn1nnnc1C(c1cc2ccccc2o1)N(C)CCc1ccccc1 (stereo not drawn) | nt | nt | i | nt | nt | nt
COc1ccc(CNC(=O)Cn2cnc3c(NCc4ccccc4)ncnc32)cc1 | nt | nt | i | nt | 61 | i
NS(=O)(=O)c1ccc(N=Nc2ccc(O)c3ncccc23)cc1 | 121 | i | i | 79 | 62 | 52 | FLuc counter=48
CCOC(=O)c1cnc(-n2nc(C)cc2C)nc1Nc1cccc(C(=O)O)c1 | i | i | i | i | i | nt
CCc1nc(N2CCCCC2C(=O)O)c2oc3ccccc3c2n1 (stereo not drawn) | i | i | i | i | i | nt
CCOc1ccccc1NC(=O)c1cc(C(=O)c2cc(Br)ccc2O)coc1=N | i | i | i | i | 55 | 60 | FLuc counter=69
O=C1c2ccccc2C(=O)c2c1oc(C(F)(F)F)c2C(=O)c1ccccc1 | 123 | 117 | i | i | 84 | 82 | FLuc counter=50
CCOc1ccc(NC(=O)C2CCCN(S(=O)(=O)c3ccc4c(c3)C(C)(C)C(=O)N4C)C2)cc1 (stereo not drawn) | nt | nt | i | nt | nt | nt
COc1cc(/C=C(\C#N)c2ccccn2)ccc1OCC(=O)Nc1cccc(C(F)(F)F)c1 | i | i | i | i | 61.4 | 51.6 | FLuc counter=57.4
CC(=O)Nc1cccc(NC(=O)c2cc(-c3cccnc3)nc3ccc(Br)cc23)c1 | i | i | i | i | 68.1 | 73.1 | FLuc counter=89.7
COc1ccc(-c2c(C#N)c(N)nc(Sc3ccc(Cl)cc3)c2C#N)cc1 | i | i | i | i | i | nt
Cn1c(SCc2ccc(Cl)cc2Cl)nc(C(F)(F)F)cc1=O | i | i | i | i | i | nt
O=C(Nc1ccccc1N1CCCCC1)c1ccc(-c2ccc(Cl)cc2)o1 | i | nt | i | i | i | nt
O=C(Nc1ccc(Cl)cc1)Nc1ccc2c(c1)OCO2 | i | i | i | i | i | nt
CCOc1ccc(C(=O)O/N=C(\N)c2ccc([N+](=O)[O-])cc2)cc1OCC | nt | nt | i | i | 59.8 | 52.3 | FLuc counter=125.5
COc1cccc(Sc2nc(-c3ccccc3)ncc2S(C)(=O)=O)c1 | nt | nt | i | i | 62.3 | i
COc1ccc2cc1Oc1ccc(cc1)C[C@H]1c3c(cc4c(c3Oc3cc5c(cc3OC)CCN(C)[C@@H]5C2)OCO4)CCN1C | nt | i | i | nt | 100 | 87 | FLuc counter=i
CCC(=O)N1CCCC(C)(C(=O)Nc2ccc(OC(F)F)cc2)C1 (stereo not drawn) | nt | nt | i | nt | nt | nt
Cc1cccnc1NC(=O)c1cccc(S(=O)(=O)NCc2ccccc2)c1 | i | nt | i | i | i | nt
Cc1ccc(C)c(SCC(=O)Nc2cc(S(=O)(=O)N3CCOCC3)ccc2C)c1 | nt | nt | i | nt | i | nt
COc1ccc(C2=Nn3c(nnc3-c3ccccc3Cl)SC2)cc1OC1CCOC1 (stereo not drawn) | i | i | i | nt | 63 | i | FLuc counter=63
O=C(NC(c1ccc(F)cc1)c1ccc2ccccc2n1)C1CCN(Cc2cccc(C(F)(F)F)c2)CC1 (stereo not drawn) | nt | nt | i | nt | nt | nt
c1ccc2c(c1)ncn2Cc1nnc2sc(-c3ccc4c(c3)OCO4)nn12 | i | i | i | i | i | nt
Cc1ccc([N+](=O)[O-])cc1NC(=O)Nc1cccc(F)c1 | nt | nt | i | i | 59 | i
CCc1ccc(/C(C)=N/NC(=O)c2ccccn2)cc1 | i | i | i | i | i | nt
SMILES | Beta apoptosis | CSC inhib | MPTP inh | Calb FLC | Mdm2-MdmX inh | Mdm2 MdmX conf | others
CCOc1cc(/C=C2\CN(C)C/C(=C\c3ccc(O)c(OCC)c3)C2=O)ccc1O | i | 105 | i | i | 100 | 100 | FLuc counter=i
COc1ccccc1OCC(=O)N/N=C/c1c(O)ccc2ccccc12 | i | i | i | i | 82 | 78 | FLuc counter=i
Cc1c(C#N)c(NC(=O)CCl)n(Cc2cccs2)c1C | i | i | i | i | 94 | 76 | FLuc counter=38
COc1cc2cc(CCO)oc(=O)c2cc1OC | i | i | i | nt | i | nt
CCCn1c2ccccc2c2cnn(CC(=O)N3CCN(C4CCCCC4)CC3)c(=O)c21 | i | i | i | i | 55.4 | i
O=[N+]([O-])c1cccc(/C=N/Nc2cc(Cl)nc(-c3ccccc3)n2)c1 | i | i | i | i | 66 | i
COc1ccc(-c2ccc(C#N)c(SCC(=O)NCCc3ccccc3)n2)cc1OC | i | i | i | nt | i | nt
CN(C)CCNC(=O)/C(=C/c1ccc(-c2cccc(Cl)c2)o1)NC(=O)c1ccccc1 | i | i | i | i | 91 | 61 | FLuc counter=45
CC(=NNc1ccc([N+](=O)[O-])cn1)c1ccccc1 | nt | nt | i | nt | nt | nt
C=CCNc1ncnc2c1ncn2[C@H]1CN(Cc2ccco2)C[C@@H](CO)O1 | nt | nt | i | nt | nt | nt
COc1ccccc1Cn1c(=S)[nH]c2cc(C(=O)NCC3CCCO3)ccc2c1=O (stereo not drawn) | i | i | i | i | i | nt
CC(C)NC(=O)C1(C)CCCN1C(=O)c1ccccc1Br (stereo not drawn) | nt | nt | i | nt | nt | nt
O=C(NNc1nc(-c2ccc(F)cc2)cs1)c1ccccc1 | i | i | i | i | 61.8 | 48.9 | FLuc counter=49.6
CC1Cc2ccccc2N1C(=O)c1cc2c(=O)n3ccccc3nc2n1C (stereo not drawn) | i | i | i | i | 53 | i
Clc1ccccc1-c1nnc2sc(-c3ccc4c(c3)OCO4)nn12 | i | i | i | i | 65 | i | FLuc counter=83
COc1ccc(CCN2C(=O)/C(=C\c3ccco3)SC2=S)cc1OC | nt | nt | i | i | 74.6 | 46.9 | FLuc counter=78.6
COc1ccc(NS(=O)(=O)c2cccc(C(=O)NN=C(C)c3ccco3)c2)cc1 | i | i | i | nt | i | nt
COc1ccc(CNCCC(c2ccc(OC(C)C)cc2)c2ccccc2OC)cc1OC (stereo not drawn) | i | i | i | i | 56 | 40 | FLuc counter=66
COC(=O)Cn1nnnc1-c1nc2cc(C)c(C)cc2[nH]c1=O | nt | nt | i | nt | nt | nt
CC(C)c1ccc(/C=C/C(=O)Nc2nc3ccc([N+](=O)[O-])cc3s2)cc1 | i | i | i | i | 56 | i
COc1cccc(CC2(CO)CCCN(Cc3[nH]c4ccc(C)cc4c3C)C2)c1 (stereo not drawn) | i | i | i | i | 62.5 | i
CCCC(=O)N1CCN(c2ccc(NC(=O)c3cc4ccccc4o3)cc2Cl)CC1 | i | 90 | i | i | 100 | 59 | FLuc counter=i
CC(C)(C)c1ccc(SC2=C[C@@]3(O)CC[C@@H](O)[C@@](Sc4ccc(C(C)(C)C)cc4)(C2=O)[C@H]3O)cc1 | nt | nt | i | nt | nt | nt
C=CC(=O)Nc1cccc(Oc2ccnc(Nc3ccc(N4CCN(C)CC4)cc3)n2)c1 | nt | nt | i | nt | nt | nt
O=C(N/N=C/c1coc2ccc(Cl)cc2c1=O)c1ccncc1 | i | i | i | i | 60 | 44 | FLuc counter=63
O=[N+]([O-])c1cccc2c(N3CCCC3)ccnc12 | 112 | i | i | i | 52 | i
COc1ccc(-c2csc(/C(C#N)=C\c3ccc(OC)c([N+](=O)[O-])c3)n2)cc1 | i | i | i | i | 53.7 | i
